Screening results: PubChem BioAssay, The Scripps Research Institute Molecular Screening Center
Most compounds without a hit are left out; they make up all but 3.5% or so of the library.
FBW7 act – human FBW7 E3 ligase activation, primary screen | Q969H0 | AlphaScreen FBW7–phospho-cyclin E peptide binding, activator screen | normalized activity (activation), % at 26.1 µM | 650,000 tested, 0.13% active; in the data active means normalized activity above about 1.9%;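 further: purified mutant Fbw7 with reduced substrate affinity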
GPR151 ag – activators of human GPR151; activation, % at 11.2 µM; PathHunter beta-arrestin GPR151 cells, luminescence; 650,000 tested, 1% active; Q8TDV0; in the data active means activation above about 4.9%
TEAD-YAP block – TEAD-YAP interaction inhibition | AID 1259422 | HEK-TIYL cells, TEAD-Gal4/YAP UAS-luciferase luminescence | 640,000 tested, 1.4% active | inhibition, % at 9.12 µM; in the data active means inhibition above about 32%
MITF inh – inhibitors of human MITF | O75030 | AlphaScreen MITF homodimerization, bead proximity signal | inhibition, % at 2.6 µM | 650,000 tested, 0.91% active | AID 1259374; in the data active means inhibition above about 50%
MITF inh conf – confirmation of human MITF inhibitors. shares compounds with MITF inh. AlphaScreen MITF homodimerization, biotin/His-MITF beads. inhibition, % at 2.6 µM. 4,700 tested, 16% active. AID 1259372;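 active means inhibition above a cutoff derived from the DMSO control wells, cut at about 28% in these data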;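 further: inhibitors lower the bead chemiluminescence by keeping MITF from dimerizing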
AlphaScreen DR – optically interferes with AlphaScreen signal in dose response; AID 1259373; IC50, µM; 480 tested, 6% active; AlphaScreen optical interference counterscreen, cell-free; shares compounds with MITF inh; call rule not given here
AS interf ctr – optically interferes with AlphaScreen signal; shares compounds with MITF inh; 4,700 tested, 7.6% active; inhibition, % at 2.6 µM; AID 1259376; LysRS AlphaScreen counterscreen, signal interference, triplicate;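 active means inhibition above a cutoff derived from the DMSO control wells, cut at about 30% in these data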
GPR151 conf act – confirmation of human GPR151 activators | shares compounds with GPR151 ag | 6,700 tested, under 10 active | AID 1508609 | activation, % at 11.2 µM | GPR151 PathHunter beta-arrestin cells, luminescence, 90 min; % of EA-reagent control over plate median;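 active means mean percent activation across replicates above the confirmation screen cutoff of 4.91%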
GPR119 counter – counter-screen for GPR151 activators: effect on human GPR119. shares compounds with GPR151 ag. GPR119 PathHunter beta-arrestin cells, luminescence, 90 min; 0 = compound-well median, 100 = enzyme-acceptor control. activation, % at 11.2 µM. 6,700 tested, 0.3% active. AID 1508611;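 active means mean percent activation in the counterscreen above 29.09%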;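 further: counterscreen on off-target GPR119 to flag nonselective hits from the GPR151 activator screen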
Target sequence (Q8TDV5 whole entry, looked up): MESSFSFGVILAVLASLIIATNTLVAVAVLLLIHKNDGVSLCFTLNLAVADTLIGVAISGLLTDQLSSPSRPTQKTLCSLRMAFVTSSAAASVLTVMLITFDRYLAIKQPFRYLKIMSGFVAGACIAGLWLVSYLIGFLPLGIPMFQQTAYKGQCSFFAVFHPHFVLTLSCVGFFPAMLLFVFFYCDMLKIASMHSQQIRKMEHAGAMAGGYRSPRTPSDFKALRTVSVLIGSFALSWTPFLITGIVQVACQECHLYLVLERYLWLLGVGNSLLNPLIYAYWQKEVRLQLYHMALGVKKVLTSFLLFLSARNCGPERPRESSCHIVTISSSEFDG
Hits are given with their value; – = inactive; · = no result given.

SMILES	FBW7 act	GPR151 ag	TEAD-YAP block	MITF inh	MITF inh conf	AS interf ctr	GPR151 conf act	GPR119 counter	others
COc1ccc(NC(=O)Nc2c3c(nn2C(C)(C)C)CSC3)cc1	–	5.5	–	–	·	·	–	–
CCN(CC)C(=O)C1CCCN(c2nc(Nc3cc(OC)c(OC)c(OC)c3)c3ncn(C4CCCCC4)c3n2)C1 (centres undefined)	–	12	–	–	·	·	–	–
CC(C)c1ccc(N2C(=O)NC(=O)/C(=C/c3ccccc3O)C2=O)cc1	–	12	–	–	·	·	–	–
O=C1c2ccccc2-c2onc3c(N4CCCCC4)cc(Nc4ccccc4)c1c23	–	–	–	–	·	·	·	·
CC(C)NC(=O)c1ccc(C(=O)C(F)(F)F)cc1	–	5.6	–	–	·	·	–	–
COc1cc2c(cc1NC(=O)CN1C(=O)NC(C)(CC(C)C)C1=O)oc1ccccc12 (centres undefined)	–	–	–	–	·	·	·	·
COc1cc(CN2CCN(Cc3ccc(Br)cc3)CC2)cc(OC)c1	–	6.1	–	82	–	–	–	–
CN(C)CCNC(=S)Nc1ccc(F)cc1	–	–	–	–	·	·	·	·
O=S(=O)(Nc1ccc(-c2ccc(N3CCCCC3)nn2)cc1)c1ccc2ccccc2c1	–	–	–	–	·	·	·	·
CCOC(=O)C(CC1=CNC2C=CC=CC12)NC(=O)CN1C(=O)c2ccccc2C1=O (centres undefined)	–	7.7	–	–	·	·	–	–
COc1ccc(C2=NN(C(=O)c3ccccc3)C(c3cccc([N+](=O)[O-])c3)C2)cc1 (centres undefined)	–	–	–	–	·	·	·	·
O=C(NCc1ccccc1)/C(=C/c1ccc2c(c1)OCO2)NC(=O)c1ccc(Br)cc1	–	–	–	–	·	·	·	·
CCOC(=O)c1cnc(OC)[nH]c1=O	–	–	–	–	·	·	·	·
Cc1ccccc1-n1nc2c(c1NC(=O)c1ccc(Br)cc1)CSC2	–	–	–	–	·	·	·	·
COc1ccc(N2CCN(c3nc(Nc4ccc(OC)c(Cl)c4)nc(N4CCOCC4)n3)CC2)cc1	–	–	–	–	·	·	·	·
CCOc1cc(C=O)ccc1OCCN1CCOCC1	–	–	–	–	·	·	·	·
CCCNc1nc(Nc2ccc3ncccc3c2)ncc1C	–	–	–	–	·	·	·	·
COc1ccc(NC(=O)CCN2C(=O)c3cccc([N+](=O)[O-])c3C2=O)c(OC)c1	–	–	–	–	·	·	·	·
C=CCN(C(=O)CNC(=O)c1ccco1)C(C(=O)NCc1ccco1)c1ccc(C)cc1 (centres undefined)	–	–	–	–	·	·	·	·
COc1cc2nc(CN3CCCCC3)[nH]c(=O)c2cc1OC	–	–	–	–	·	·	·	·
CCn1ccnc1CN1CCN(Cc2cccc(OC)c2)C(CCO)C1 (centres undefined)	–	18	–	53	28	–	–	–	AlphaScreen DR=–
O=c1c(Nc2ccccc2F)c(-c2ccc(Cl)cc2)c1=O	–	–	–	–	·	·	·	·
C=C(C)C(=O)Nc1ccc(-c2nc3ccccc3[nH]2)cc1	–	–	–	–	·	·	·	·
Cc1sc2nc(C(C)C)n3c(=O)n(CCN4CCCC4)nc3c2c1C	–	11.2	–	–	·	·	–	–
O=C(c1ccncc1)N1CCN(Cc2cccnc2)CC1	–	9.0	–	68	–	–	–	–
SMILES	FBW7 act	GPR151 ag	TEAD-YAP block	MITF inh	MITF inh conf	AS interf ctr	GPR151 conf act	GPR119 counter	others
C=CCc1ccc(OC)c(OCc2ccccc2)c1	–	–	–	–	·	·	·	·
CCOc1ccc(S(=O)(=O)Nc2ccccc2Br)c2cccnc12	–	–	–	–	·	·	·	·
COc1ccc(-n2nc(Nc3cccc4cccnc34)c(C(C)=O)n2)cc1	–	–	–	–	·	·	·	·
O=C(CN1CCC(N2CCCCC2)CC1)Nc1ccccc1O	–	5.7	–	52	–	–	–	–
Cc1cc(-c2ccccc2)nc(N2CCC(C(=O)NCc3cccs3)CC2)n1	–	10.5	–	–	·	·	–	–
CCC(=O)NC1=C(Nc2ccc(N)cc2)C(=O)c2ccccc2C1=O	–	–	–	–	·	·	·	·
CCNc1nc(NCCN2CCOCC2)c2ncn(-c3ccsc3)c2n1	–	6.5	33.5	–	·	·	–	–
CC1(C)C(=O)NC2CCCCC2N1C(=O)CCl (centres undefined)	–	5.3	–	–	·	·	–	–
O=C(OCN1C(=O)c2ccccc2C1=O)C1CCCCC1	–	6.1	–	–	·	·	–	–
CN(C)c1ccc(/C=C/c2ccc(-c3ccccc3)cc2)cc1	–	–	–	–	·	·	·	·
CCC(C)NC(=O)CSc1ncccc1C(=O)O (centres undefined)	–	5.1	–	–	·	·	–	–
CCC(C)C(=O)Nc1nc2c(s1)C(=O)CC(C(=O)N(C)Cc1nonc1C)C2 (centres undefined)	–	5.7	–	–	·	·	–	–
Cc1nc2sc(C(=O)Nc3cccc(C(F)(F)F)c3)c(C)c2c(=O)[nH]1	–	6.5	–	–	·	·	–	–
COC(=O)C1CCN(C(=O)C2CCCN(C3CCN(Cc4ccccc4)CC3)C2)CC1 (centres undefined)	–	–	–	–	·	·	·	·
COc1ccc(-c2noc(CCC(=O)NCC(C)C)n2)cc1	–	–	–	–	·	·	·	·
N#Cc1nc(COc2ccccc2Cl)oc1NCCCn1ccnc1	–	18	–	96	–	–	–	–
CC1(C)OC(=O)N2CCN3C(=O)OC(C)(C)C3(C)C(Br)=C21 (centres undefined)	–	6.0	–	–	·	·	–	–
FC(F)(F)c1ccc(-c2cnnc(N3CCSCC3)n2)cc1	–	–	–	–	·	·	·	·
FC(F)(F)c1ccc(NC2CCCCC2)nc1	–	–	–	–	·	·	·	·
COc1cc(C(=O)N2CCN(Cc3ccccc3C(F)(F)F)CC2)cc(OC)c1OC	–	12	–	59	–	–	–	–
CC(O)CCc1nc2ccc([N+](=O)[O-])cc2[nH]1 (centres undefined)	–	5.1	–	–	·	·	–	–
Oc1ccc(-c2csc(NCc3ccccc3)n2)cc1O	–	–	–	–	·	·	·	·
O=C(NC1CCCC1)N1CCN(c2nc3ccc(F)cc3s2)CC1	–	6.4	–	–	·	·	–	–
CCc1cc(OCCN2CCN(CC)CC2)ccc1Cl	–	7.0	–	70	–	–	–	–
CC1CCN(S(=O)(=O)c2ccc(F)c(C(=O)Nc3ccc(F)cc3)c2)CC1	–	–	–	–	·	·	·	·
COc1cc(OC)c(OC)cc1CN1CCC(N2CCCCC2)CC1	–	6.1	–	60	–	–	–	–
CCOc1ccc(CCNS(=O)(=O)c2c(C)n[nH]c2C)cc1OCC	–	5.6	–	–	·	·	–	–
COc1cc(OC)cc(C(=O)N2CCN(Cc3cc(OC)c(OC)cc3OC)CC2)c1	–	–	–	–	·	·	·	·
c1cncc(CN2CCN(Cc3cccc4ccccc34)CC2)c1	–	11.5	–	83.3	–	–	–	–
Cc1cc(O)c2c(c1)Cc1cccc(O)c1C2=O	–	5.4	–	116	115	–	–	–	AlphaScreen DR=–
